Screening results (PubChem)
HDAC3 inh = inhibitors of human histone deacetylase 3; O15379; recombinant HDAC3, fluorogenic peptide/trypsin coupled, fluorescence; inhibition, % at 8.3 µM; 320,000 tested, 0.15% active; in the data active = inhibition above about 26%, passing the limit was not always enough; inconclusive = no clear call, values can overlap the other calls
GC-A act = GC-A (human) enzyme activation; P16066; HEK293 GC-A cells, cGMP TR-FRET, EC30 ANP; 0% at EC30 ANP, 100% saturating ANP; activation, % at 10 µM; 370,000 tested, 0.14% active; in the data active = activation above about 40%
ALR H2O2 inh = inhibitors of human sulfhydryl oxidase ALR | P55789 | purified ALR, DTT oxidation, H2O2 HRP-luminol luminescence | inhibition, % (no concentration beside the values) | 290,000 tested, 3.8% active;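 active = mean replicate inhibition above about 79%, with every replicate also reaching it, limit read from the data; inconclusive = only one of the two criteria met; inactive = mean below limit and not every replicate reaching it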
GC-B act = GC-B (human) receptor activation | P20594 | HEK293-GC-B cells, CNP EC30, cGMP TR-FRET; 0% at EC30 CNP, 100% saturating CNP | activation, % at 10 µM | 370,000 tested, 0.11% active;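 active = activation at 10 µM reaching about 35% in either raw or pattern-adjusted values, limit read from the data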
Of the large screens only hits and unclear results are named; the others gave an inactive call. Many of the other results were omitted from the sample, so hits are more common in it than they were.

O=C(O)c1cc(N/N=C/c2ccc(N3CCOCC3)cc2)ccc1Cl	ALR H2O2 inh 96.8
Cc1ccc(-c2nc(CN3CCN(C(=O)C4CCCO4)CC3)cs2)cc1 (stereo not given)	ALR H2O2 inh 99
COc1ccc([N+](=O)[O-])cc1NC1CCCCC1	ALR H2O2 inh 99
COc1ccc(Nc2nc3ccccc3n2C)cc1	ALR H2O2 inh 76.5
Nc1ccc2oc(-c3ccccn3)nc2c1	ALR H2O2 inh inconclusive
O=C(CSc1ncc(S(=O)(=O)c2ccccc2)c(=O)[nH]1)Nc1ccccc1Cl	ALR H2O2 inh 78
CC(C)C(C(=O)Nc1ccc(S(N)(=O)=O)cc1)N1C(=O)c2ccccc2C1=O (stereo not given)	none
CC1Cc2nc(SCC(=O)Nc3ccc(F)cc3F)n(C)c(=O)c2S1 (stereo not given)	ALR H2O2 inh 99
CCc1ccc(-c2nc(CN3CCCC(C(=O)NCCc4ccc(OC)c(OC)c4)C3)c(C)o2)cc1 (stereo not given)	none (no result: ALR H2O2 inh)
CC1CCCCC1n1c(-c2cccnc2)n[nH]c1=S (stereo not given)	ALR H2O2 inh 87.2
COC(=O)[C@]12CCCCC=C1N(Cc1ccc(Cl)cc1Cl)C(=O)[C@H](CC(=O)N1CCOCC1)C2	none (no result: HDAC3 inh, ALR H2O2 inh)
COc1ccc(S(=O)(=O)CCC(=O)NC2CCCCC2)cc1	none
CCOC(=O)N1CCC(N2C(=O)c3ccccc3C2Nc2ccc(C)cc2)CC1 (stereo not given)	ALR H2O2 inh 98.7
OCCn1c(-c2ccc(F)cc2)csc1=Nc1ccccc1	ALR H2O2 inh 95.9
COc1cccc(CC(=O)Nc2ccccc2N2CCCC2)c1	ALR H2O2 inh 98
Cc1c(Cl)c([N+](=O)[O-])nn1CCCC(=O)N1CCN(c2ccccc2)CC1	ALR H2O2 inh inconclusive
Cc1cccc(NC(=O)CCOc2ccccc2)c1	ALR H2O2 inh 98
Cc1ccc(C(=O)NC(=S)NNC(=O)COc2ccc([N+](=O)[O-])cc2)cc1	ALR H2O2 inh 99.2
COc1cc(NS(=O)(=O)c2ccc(Nc3nc(-c4ccccc4)cs3)cc2)nc(OC)n1	HDAC3 inh inconclusive, ALR H2O2 inh 96
COc1ccc(-c2cc(C(F)(F)F)n3nc(C(=O)NCc4ccco4)cc3n2)cc1	HDAC3 inh inconclusive
C=CCn1c(-c2cc(OC)cc(OC)c2)n[nH]c1=S	ALR H2O2 inh 96
CCC(C)/C(C)=N/NC(=O)c1ccc(COc2ccc(Cl)c(C)c2)cc1 (stereo not given)	ALR H2O2 inh 99
Cc1ccccc1C(=O)Nc1ccc(C(=O)N/N=C/c2ccncc2)cc1	none
CC(CC(=O)N1CCN(c2ccc(C(F)(F)F)cn2)CC1)n1ccnc1 (stereo not given)	none
C=CCOC(=O)/C=C/C(=O)NC(N)=O	ALR H2O2 inh 98
O=C(OCc1cn(Cc2ccc(F)c(F)c2)nn1)N1CCOCC1	none (no result: HDAC3 inh, ALR H2O2 inh)
CN(C)c1ccc(N=Nc2cccc3ccoc23)cc1	ALR H2O2 inh 85.8
COC(=O)[C@H](Cc1ccccc1)NC(=O)N1CCN(c2ccc(F)cc2)CC1	ALR H2O2 inh 98
COc1ccc(/C=N/Nc2nc(=O)[nH]nc2C)cc1OC	HDAC3 inh inconclusive
CC(C)CC(C(=O)OCC(=O)N1CCN(c2ccccc2)CC1)N1C(=O)c2ccccc2C1=O (stereo not given)	none (no result: HDAC3 inh, ALR H2O2 inh)
O=C(CSc1nnc(-c2ccco2)c(-c2ccco2)n1)c1ccccc1	ALR H2O2 inh 99
Nc1ncnc2c1ncn2[C@@H]1O[C@H](CNC(=O)[C@@H](N)Cc2ccc(C(=O)c3ccccc3)cc2)[C@@H](O)[C@H]1O	none (no result: HDAC3 inh, ALR H2O2 inh)
O=C(CNCc1ccccc1Cl)Nc1ccccc1N1CCCCC1	none
CCc1ccc(-c2nc(CS(=O)CC(=O)NCCN3CCCCCC3)c(C)o2)cc1 (stereo not given)	ALR H2O2 inh 99.5
O=c1nc(N/N=C/c2c[nH]c3ccccc23)cn[nH]1	none
CC(=O)Nc1ccc(S(=O)(=O)N(C)CC(=O)Nc2ccccc2N2CCCC2)cc1	ALR H2O2 inh 99
Cc1cc(-c2ccc(Cl)cc2Cl)c(C#N)c(=O)[nH]1	none
COc1ccc(C(=O)NC(C(=O)N2CCN(c3ccccc3O)CC2)C(C)C)cc1 (stereo not given)	none
COc1ccc(S[C@]2(C(=O)N3CCCC3)CC(=O)N[C@@H]2c2ccc(OC)cc2)cc1	none (no result: HDAC3 inh, ALR H2O2 inh)
O=S(=O)(c1ccc(N2CCN(Cc3ccccc3)CC2)nc1)N1CCCC1	none (no result: ALR H2O2 inh)
COc1cccc(CNC(=O)c2cccc(S(=O)(=O)N3CCN(Cc4ccccc4)CC3)c2)c1	none (no result: HDAC3 inh, ALR H2O2 inh)
O=[N+]([O-])c1cc2c(cc1Br)-c1ccccc1C2	none (no result: HDAC3 inh, ALR H2O2 inh)
CCN(Cc1nc2ccccc2c(=O)[nH]1)C(=O)c1ccc(C)c(NC(=O)c2ccco2)c1	none
O=C(O)c1cc(N/N=C/c2ccncc2)ccc1Cl	none
CCOC(=O)Nc1ccc2c(c1)ncn2C1CCCCC1	ALR H2O2 inh 84
CCOc1cc(C2CC(=O)N3CN(C4CCCCC4)CSC3=C2C#N)ccc1O (stereo not given)	HDAC3 inh inconclusive
